# The whole screen tested about 290,000 compounds, of which about 370 (0.13%) were called active. The full list was thinned out, with actives kept by preference. Potency and affinity values are given separately. A number with no mark means an inactive call.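 Rule for the calls: active = spots per cell inhibited over 60%, with over 100 cells counted and total cytoplasm intensity under 500,000; inconclusive = wells with under 100 cells, flagged as likely toxic; inactive = the rest.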
# Molecular target: G-protein coupled receptor 55 (Homo sapiens) (UniProt Q9Y2T6)
# Assay: GPR55 antagonists blocking LPI-driven arrestin recruitment, primary screen, imaging, U2OS, beta-arrestin-GFP, LPI agonist (AID 2013);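 note: U2OS cells stably carrying GPR55 and arrestin-GFP stimulated by 5 µM LPI near EC80; imaged beta-arrestin-GFP aggregate spots per cell after agonist stimulation; plate controls were LPI-stimulated DMSO wells for no effect and DMSO wells without LPI for full effect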
# Settings: U2OS GPR55 beta-arrestin-GFP translocation imaging, LPI antagonism; at 10 µM; hits give high values
# Chain of G-protein coupled receptor 55 (Homo sapiens) (Q9Y2T6 whole entry, looked up): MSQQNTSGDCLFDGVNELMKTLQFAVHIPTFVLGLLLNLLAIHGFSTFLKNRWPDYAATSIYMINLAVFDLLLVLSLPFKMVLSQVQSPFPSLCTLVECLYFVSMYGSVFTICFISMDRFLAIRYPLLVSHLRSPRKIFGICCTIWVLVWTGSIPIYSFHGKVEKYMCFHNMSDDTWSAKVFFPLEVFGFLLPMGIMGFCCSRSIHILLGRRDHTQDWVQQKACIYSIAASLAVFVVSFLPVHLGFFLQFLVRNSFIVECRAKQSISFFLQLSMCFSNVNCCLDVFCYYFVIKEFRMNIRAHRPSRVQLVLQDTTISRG
row,SMILES,inhibition
1,CC(=O)C1=C(C)NC(SCC(=O)c2ccc(C)cc2)=C(C#N)C1c1ccco1 (centres undefined),82.9% (active)
2,CCCCC1(CO)C(=O)N(c2ccccc2)N(c2ccccc2)C1=O,-5.2%
3,CCCCCn1c(C(Cc2ccccc2)NC(=O)COC)nc2ccccc21 (centres undefined),25.9%
4,COC(=O)c1cc(C#N)c(Oc2ccc(F)cc2)nc1C,20.6%
5,O=C1NCC(c2ccccc2)C1C(=O)N/N=C/c1ccc(Cl)s1 (centres undefined),5.1%
6,NC(=S)Cc1nc2n(n1)Cc1ccccc1-2,5.2%
7,OCCNc1ncnc2c1c(-c1ccccc1)c(-c1ccccc1)n2Cc1ccco1,-0.4%
8,Cc1cc(-c2ccccc2)c2c(=O)n(-c3ccccc3)[nH]c2n1,-8.8%
9,N#C/C(=C\c1ccc(N2CCOCC2)o1)C(=O)Nc1ccc(O)cc1,-2.9%
10,Cc1[nH]nc2c1/C(=N/O)CC(c1ccccc1)C2 (centres undefined),-5.5%
11,c1coc(CN(Cc2cccs2)Cc2nnnn2C2CCCCC2)c1,25.9%
12,COc1ccc(Cl)cc1S(=O)(=O)n1ccnc1,4.2%
13,COc1cc(NS(=O)(=O)c2ccc(Nc3nc(-c4cccc([N+](=O)[O-])c4)cs3)cc2)nc(OC)n1,0.2%
14,Cc1cccn2c(=O)c3cc(C(=O)NCc4ccco4)c(=N)n(C(C)C)c3nc12,45.5%
15,Cc1cccc(NC(=O)C2CC(O)CN2C(=O)Oc2ccccc2)c1 (centres undefined),2.6%
16,O=c1c(-c2ccc(Cl)cc2)coc2c(CN3CCOCC3)c(O)ccc12,-5.8%
17,N#C/C(=C/c1cn[nH]c1-c1ccc(Br)cc1)C(=O)O,3%
18,CCCNC(=O)C(Sc1ccccc1)c1ccccc1 (centres undefined),8.1%
19,COC(=O)c1sccc1NC(=S)N1CCCCC1,-4.6%
20,CCCn1c(SCc2nc3sc(C)c(C)c3c(=O)[nH]2)nc2ccccc2c1=O,8.6%
21,Cc1ccc(C(C)C)c(OCC(=O)Nc2cccc(S(=O)(=O)NC3=NCCCCC3)c2)c1,-2.2%
22,COC(=O)c1c(NC(NC(=O)C(C)C)C(Cl)(Cl)Cl)sc2c1CCC2 (centres undefined),-7.5%
23,CC(NC(=O)/C(C#N)=C/c1ccc([N+](=O)[O-])o1)c1ccccc1 (centres undefined),4.1%
24,Cc1ccc(Cn2cc(SCC(=O)Nc3nccs3)c3ccccc32)cc1,2.5%
25,N#CC(C#N)=C1C=C2C=C(N3CCCCC3)CCC2CC1 (centres undefined),3.1%

row,SMILES,inhibition
1,O=[N+]([O-])c1c(Nc2cccc(O)c2)cc(Cl)c2nonc12,77.1% (active)
2,CCOC(=O)c1c(-c2ccccc2)oc2ccc(O)c(CN3CCCC3)c12,-1.6%
3,Cc1ccc(NC(=O)c2ccccc2OCC(=O)c2ccccc2)cc1,-5.2%
4,CCC(C)NC(=O)C(Sc1ccccc1)c1ccccc1 (centres undefined),-0.3%
5,CSc1nnc(-c2sccc2OCc2ccc(C)cc2)n1C,28.1%
6,O=C(N/N=C\c1ccncc1)c1ccc(Br)s1,-6.3%
7,NC(=O)c1cc(-c2ccccc2)nc(N2CCCCCC2)n1,-8.5%
8,Cc1cccc(C)c1NS(=O)(=O)c1cc2c3c(c1)CC(=O)N3CCC2,6.8%
9,C/C(CC(=O)N1CCN(C=O)CC1)=N\NC(=O)c1cc2ccccc2cc1O,5.8%
10,c1ccc2c(-c3ccncc3)c[nH]c2c1,-22.9%
11,Cc1c(N/C(=N/S(=O)(=O)c2ccc(Cl)cc2)c2ccccc2)c(=O)n(-c2ccccc2)n1C,-4.8%
12,COc1ccc(-c2cc(N)n(S(=O)(=O)c3ccc(F)cc3)n2)cc1OC,1.3%
13,Cc1ccc(/C=C2\C(=O)NC(=O)N2C)o1,6.8%
14,CNC(=O)c1ncoc1-c1ccc(Cl)cc1,12.3%
15,O=C(NNc1c(Cl)cccc1Cl)c1ccno1,5%
16,CC(=O)NC1=NN(C(C)=O)C2(S1)C(=O)N(C(C)=O)c1ccc(C)cc12 (centres undefined),7.7%
17,COC(=O)c1[nH]c2ccccc2c1NC(=O)c1ccccc1[N+](=O)[O-],12.4%
18,CC(C)(C)C(=O)COC(=O)c1cc(-c2ccncc2)nc2ccccc12,2.9%
19,CCOC(=O)c1c(CN2CCOCC2)n(-c2ccccc2)c2cc(Br)c(OC)cc12,23.1%
20,COc1ccc(C(OCC(O)CNCCc2ccccc2)c2ccc(OC)cc2)cc1 (centres undefined),8.1%
21,N#CCc1c(C#N)c(N)nc(Nc2ccccc2)c1C#N,1.4%
22,OC(CNCCc1ccc(C(F)(F)F)cc1)COc1ccc2ccccc2c1 (centres undefined),30.5%
23,c1cc2c3c(cccc3c1)C(N1CCCCC1)=N2,3.4%
24,CCCCC(=O)N(Cc1ccc(F)cc1)C1CCS(=O)(=O)C1 (centres undefined),-2.9%
25,COc1ccccc1NS(=O)(=O)c1cc(NC(=O)CC(C)(C)C)ccc1N1CCOCC1,6.1%

row,SMILES,inhibition
1,COc1ccc2oc(=O)c(C(=O)N3CCN(c4ccc(F)cc4)CC3)cc2c1,4.2%
2,O=C(Nc1ccc2c(c1)OCCO2)NC1(C(F)(F)F)Oc2ccccc2O1,-14.5%
3,COc1ccc(/C=C2\SC(=O)N(CC(=O)NC3C=CS(=O)(=O)C3)C2=O)cc1 (centres undefined),14.8%
4,CN(C)S(=O)(=O)NCCNC(=O)c1cc(OCC(F)(F)F)ccc1OCC(F)(F)F,-3.8%
5,COC(=O)c1cc(NC(=O)Cc2ccc(OC)c(OC)c2)cc(C(=O)OC)c1,11%
6,O=C(c1ccco1)N(CC1CCCO1)c1nc(-c2ccccc2)cs1 (centres undefined),-1.7%
7,CN(CC(=O)Nc1ccccc1Oc1ccccc1)Cc1ccccc1F,80.5% (active)
8,COc1ccc(N(CC(=O)Nc2cc(C)ccc2C)S(=O)(=O)c2c(C)nn(C)c2C)cc1,10%
9,CN(C)c1nccc(N(Cc2ccccc2)Cc2ccccc2)c1C#N,49.1%
10,Cc1cc2c(cc1S(=O)(=O)Nc1cccc(F)c1)n(C)c(=O)c(=O)n2C,-13.1%
11,O=C(Nc1ccnn1C1CCN(Cc2cc3ccccc3[nH]2)CC1)C1CCOC1 (centres undefined),1.9%
12,Cc1cc(C(=O)Cn2nc(C(=O)O)c3ccccc3c2=O)c(C)n1C1CC1,3.9%
13,COc1ccc(C2c3sc(=O)[nH]c3SC3C4CCC(C4)C23)cc1OC (centres undefined),4.6%
14,COc1ccc2nc(NC(=O)CN(c3ccc(C)cc3)S(=O)(=O)c3c(C)nn(C)c3C)sc2c1,22.1%
15,O=C1/C(=C/c2cccnc2)SC(=S)N1C1CCS(=O)(=O)C1 (centres undefined),3.6%
16,COc1ccc(C2c3ccc(O)cc3Oc3ncn4nc(-c5ccncc5)nc4c32)cc1OC (centres undefined),5.3%
17,O=C(Oc1ccc(N2C(=O)C3C4CCC(C4)C3C2=O)cc1)c1ccco1 (centres undefined),15.6%
18,O=C(Nc1nnc(-c2ccccc2)o1)c1cc(Cl)sc1Cl,-2.3%
19,Cc1ccc(-c2cc(C(=O)Nc3ccc(S(=O)(=O)Nc4cc(C)on4)cc3)c3ccccc3n2)c(C)c1,32.5%
20,O=C(O)c1cccc(COc2ccccc2Cl)c1,4.2%
21,Cc1nonc1NC(=O)CSc1nnc(N)s1,-5.8%
22,CCOC(=O)c1c(NC(=O)c2ccc(Cl)s2)sc(C)c1C,1.6%
23,O=C(N1CCOCC1)C1(c2ccc(Cl)cc2)CCCC1,44.4%
24,CCN(CC(O)CON=C1c2ccccc2-c2ccccc21)S(=O)(=O)c1ccc(Cl)cc1 (centres undefined),80.9% (active)
25,S=c1[nH]nc(-c2ccccc2)c2ccccc12,-20.4%

row,SMILES,inhibition
1,O=C(NCc1ccccn1)c1ccc(Cl)c(S(=O)(=O)N2CCCCCC2)c1,21.3%
2,CC(NC(=O)C12CC3CC(CC(C3)C1)C2)c1ccc2c(c1)OCCO2 (centres undefined),3%
3,CCNc1nc2nc3ccc(C)cn3c(=O)c2cc1C(=O)NCC1CCCO1 (centres undefined),7.3%
4,CCCc1ccc(Oc2c(-c3ccc(O)c(C)c3O)n[nH]c2C)cc1,1%
5,Cc1ccc(C(=O)Nc2ccccc2N2CCCCC2)cc1,0.4%
6,CC1(C)CC(=O)C2=C(C1)N(c1cccc(O)c1)C1=C(C2)C(=O)CC(C)(C)C1,28.2%
7,O=C(NCc1ccccc1)c1ccc(C2SCC(=O)N2Cc2ccccc2)cc1 (centres undefined),4.1%
8,O=C(O)c1cc(Nc2cc(Cl)c3nonc3c2[N+](=O)[O-])ccc1O,-3.1%
9,CCOC(=O)c1c(N)sc(C(O)(C(F)(F)F)C(F)(F)F)c1-c1ccc(OC)cc1OC,22.9%
10,COc1cc(S(=O)(=O)Nc2ccccc2)ccc1N=Cc1c(C)[nH]n(-c2ccc(C)cc2)c1=O,7.7%
11,Cc1c(Br)cc(C(=O)NCCCN2CCOCC2)c(C)c1C,-19.3%
12,COc1ccc(N(C(=O)c2ccncc2)S(=O)(=O)c2ccc(F)cc2)cc1,-6%
13,COc1ccc(C2c3ccc(O)cc3Oc3ncn(CCN4CCOCC4)c(=N)c32)cc1 (centres undefined),18.9%
14,COc1ccc(N2C(=O)S[C@@H]3CS(=O)(=O)C[C@@H]32)cc1,14.8%
15,COc1ccc(C(C)=O)cc1CSc1nnc(Nc2ccc(C)cc2C)s1,1.3%
16,COc1ccc(-c2sc(Nc3ccccc3)n[n+]2-c2ccc(F)cc2)c(OC)c1OC,30%
17,Cc1cccc(C)c1-n1cccc1/C=C1\SC(=S)N(c2cccc(C(=O)O)c2)C1=O,21.8%
18,CC(NC(=O)Cn1nnc(-c2ccncc2)n1)c1ccccc1 (centres undefined),-4.9%
19,Oc1ccc(C2=NN(c3ccccc3)C(c3ccc(F)cc3)C2)cc1 (centres undefined),60.3% (active)
20,CCCCC(C(=O)NC1CCCC1)N(C(=O)c1snc(C(N)=O)c1N)c1ccc(OCC)cc1 (centres undefined),4.9%
21,COc1ccc(C2=NN(c3ccccc3)C(=O)/C2=C\c2ccc(O)c(OC)c2)cc1,-6.3%
22,CC[n+]1c(/C=C/c2ccc(N(C)C)cc2)ccc2ccccc21,-0.1%
23,COc1ccc(C(CCNCc2ccccc2)c2ccc(F)cc2)cc1 (centres undefined),37.5%
24,COC(=O)c1sc(NC(=O)/C=C/c2ccc(C)cc2)nc1C,16.9%

# Reference: PubChem BioAssay AID2013 (Sanford-Burnham Center for Chemical Genomics, 2009)
